Compound activity from PubChem.
The sample as a whole holds a higher share of hits than the screen did.
ROC1-CUL1 inh – human ROC1-CUL1 E3 ligase inhibition. P62877+Q13616. in vitro K48 di-Ub FRET, acceptor:donor ratio, 45 min. inhibition, % at 10 µM. 140,000 tested, 0.6% active. AID 1347404; in the data active = inhibition above about 25%
Target sequence (P62877 whole entry, looked up): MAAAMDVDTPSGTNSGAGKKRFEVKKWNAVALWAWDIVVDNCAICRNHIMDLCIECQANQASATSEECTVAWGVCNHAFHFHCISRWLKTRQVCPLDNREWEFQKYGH
Target sequence (Q13616 whole entry, looked up): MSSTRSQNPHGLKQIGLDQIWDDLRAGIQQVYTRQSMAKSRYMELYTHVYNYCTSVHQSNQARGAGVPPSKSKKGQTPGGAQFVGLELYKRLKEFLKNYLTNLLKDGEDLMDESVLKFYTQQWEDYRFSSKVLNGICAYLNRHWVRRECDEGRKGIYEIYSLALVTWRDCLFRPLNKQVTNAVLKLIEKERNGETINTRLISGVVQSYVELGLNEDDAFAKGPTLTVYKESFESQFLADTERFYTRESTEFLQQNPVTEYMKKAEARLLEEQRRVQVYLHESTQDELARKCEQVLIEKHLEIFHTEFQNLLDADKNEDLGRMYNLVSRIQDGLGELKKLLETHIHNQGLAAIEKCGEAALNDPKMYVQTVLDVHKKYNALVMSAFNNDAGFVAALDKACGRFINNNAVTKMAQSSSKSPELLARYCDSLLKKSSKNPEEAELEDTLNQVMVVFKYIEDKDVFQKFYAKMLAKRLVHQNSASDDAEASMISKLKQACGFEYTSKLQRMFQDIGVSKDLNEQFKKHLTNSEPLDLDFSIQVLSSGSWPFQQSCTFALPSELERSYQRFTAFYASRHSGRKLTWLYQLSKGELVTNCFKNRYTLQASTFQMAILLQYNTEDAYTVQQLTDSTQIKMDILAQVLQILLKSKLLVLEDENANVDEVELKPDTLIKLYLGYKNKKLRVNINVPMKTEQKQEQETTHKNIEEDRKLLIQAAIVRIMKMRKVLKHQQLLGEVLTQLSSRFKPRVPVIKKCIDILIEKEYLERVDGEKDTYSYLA
Large screens that a line does not name were inactive.

CCc1ccc(N2NC(=O)/C(=C/c3ccc(OC(=O)c4cccs4)c(OC)c3)C2=O)cc1	none
COc1ccc(CCNC(=S)S)cc1OC	ROC1-CUL1 inh 99
C=CCN1CCN(C(=O)C(C)Oc2cc(Cl)ccc2Cl)CC1 (centres undefined)	none
CSc1nc(Oc2cccc3ccccc23)cc(-n2ncc(C#N)c2N)n1	none
Cn1cc(/C=C/C(=O)N2CCCC(c3cc(=O)[nH]cn3)C2)cn1 (centres undefined)	none
Cc1ccc(N=Cc2cc3c(cc2O)OC(=N)C(C#N)C3c2cccc(F)c2)c(C)c1 (centres undefined)	none
C=CCSc1nc2ccccc2c(=O)[nH]1	none
Cc1cccc2c1OC(=O)C(C(c1ccc(Cl)cc1)C1C(=O)Oc3c(C)cccc3C1=O)C2=O (centres undefined)	ROC1-CUL1 inh 78
COc1cc(/C=C2\C(=O)NN(c3ccccc3)C2=O)cc(Br)c1OCCCOc1ccc(C)cc1	none
CC(C)(C)c1cc(Br)ccc1OCC(=O)Nc1ccccc1	none
O=C1C(C2Nc3ccccc3C2=O)=Nc2ccccc21 (centres undefined)	none
Cc1cc(C(=O)NC2CC(=O)N(Cc3ccc(F)cc3)C2)nn1C (centres undefined)	none
O=[N+]([O-])c1sc(N2CCCCC2)nc1-c1ccccc1	none
CCOc1ccc(Cc2c[nH]c(=O)[nH]c2=O)cc1	none
COc1cc(/C=C2\C(=O)NN(c3ccccc3)C2=O)cc(Br)c1OCCCOc1ccccc1	none
COc1ccc(CCNC(=O)c2c(C)oc3ncn(CC(C)C)c(=O)c23)c(OC)c1	none
O=C(C1CC(Cc2ccc(F)cc2)=NO1)N1CCC(c2ccccc2F)C1 (centres undefined)	none
Cc1ccc(CNC(=O)c2cc(-c3ccc(C)o3)nc3ccccc23)cc1	none
O=C1NC(=O)C(=Cc2cc(Br)c(I)o2)C(=O)N1	ROC1-CUL1 inh 80
O=C(c1ccc(Cl)s1)N1CCN(C2CCCCC2)CC1	ROC1-CUL1 inh 72
Cc1ccccc1C(=O)N1CCN(c2ccc(NC(=O)CSc3ccc(Cl)cc3)cc2)CC1	ROC1-CUL1 inh 30
O=C(CSc1ccc(Cl)cc1)Nc1ccc(N2CCN(C(=O)c3cccs3)CC2)cc1	none
COc1ccc(C(=O)Oc2ccc(C(c3c(C)[nH][nH]c3=O)c3c(C)[nH][nH]c3=O)cc2OC)cc1	none
COC12C=CC(CC1)C1C(=O)c3c(OC(=O)OCc4ccccc4)ccc(O)c3C(=O)C12 (centres undefined)	ROC1-CUL1 inh 26.8
COc1ccc(S(=O)(=O)Nc2cc(SCc3ccccc3)c(O)c3ccccc23)cc1	none
O=C(O)c1ccc(-c2ccc(CC3=NC(=O)N(Cc4ccccc4F)C3=O)o2)cc1Cl	none
O=[N+]([O-])c1cc(-c2ccncn2)sc1[N+](=O)[O-]	ROC1-CUL1 inh 41
CS(=O)c1ccc(Sc2ccccc2)cc1 (centres undefined)	none
CN(CCn1ccnc1)c1cc(C2CCCNC2)ncn1 (centres undefined)	none
O=C(O)c1ccc(N2C(=S)NC(=O)C23CCCCC3)cc1	none
CN1C(=O)NC(c2ccc(Br)cc2)C2=C1CCCC2=O (centres undefined)	none
CC(C)c1cc(N)cc(C(=O)O)c1O	none
C=CCOC(=O)c1cc(-c2ccc(/C=C3/C(=O)NN(c4ccc(F)c(Cl)c4)C3=O)o2)ccc1Cl	none
CC(=O)Oc1ccc(OC(C)=O)c2c1C1CCCCC1=C1CCCCC12 (centres undefined)	none
COC(=O)c1ccccc1-c1cc(C)cc2c1OC(CNC(=O)Cn1cncn1)C2 (centres undefined)	none
CSc1nnc(SCC(=O)Nc2ccc(Br)cc2)s1	none
CCOc1cc(/C=C2\C(=O)NN(c3ccccc3)C2=O)cc(Cl)c1OCCOc1cc(C)ccc1C	ROC1-CUL1 inh 44
OCc1ccccc1C#Cc1ccccc1	none
O=C1C(=Nc2ccc(F)cc2)C(N2CCCCC2)C(=O)c2ccccc21 (centres undefined)	ROC1-CUL1 inh 50
CCN=C1CC=C(Br)C=C(C(=O)/C=C/c2ccc(OC)cc2)C1=O	none
COCCN1CC(C(=O)NCCc2ccc3ccccc3c2)CCC1=O (centres undefined)	none
Nc1c(Cl)cc2nn(-c3ccccc3)nc2c1Br	ROC1-CUL1 inh 31.2
Cc1cc(-n2nnc3cc(C)c(C)cc32)ccn1	none
CCCCOc1ccc(S(=O)(=O)Nc2cccc(-c3ccc(N4CCOCC4)nn3)c2)cc1	none
c1ccc(Oc2ncccc2CNCc2cccn2-c2ncccn2)cc1	none
CC1(O)CC(=O)C(C(=O)OCc2ccccc2)C(c2ccc(O)cc2)C1C(=O)OCc1ccccc1 (centres undefined)	none
Nc1nc2cc3nsnc3cc2s1	none
CC(C)Cn1cc(C(=O)NC(C)c2ccc(Cl)cc2)c(=O)c(C(=O)N2CCCCCC2)c1 (centres undefined)	none
CC1=NOC(=O)/C1=C\c1cccs1	none
CSc1nsc(SCCC(=O)Nc2ccccc2)n1	none
OCCNc1cc2nccnc2cc1F	none
CCc1ccc(OCC(=O)Nc2ccc(Br)cc2F)cc1	none
O=C(NC1(C(Cl)(Cl)Cl)Oc2cc(Cl)c(Cl)cc2O1)Sc1ccccc1	ROC1-CUL1 inh 49
CC(=O)N=C1C(=O)c2ccccc2C(=O)C1N1CCN(c2ccc(F)cc2)CC1 (centres undefined)	none
CCOC(=O)c1c(NC(=O)COc2ccc(C)cc2Br)sc(C)c1C	none
O=C1C(=O)N(c2nnc(SCc3ccc(Cl)cc3)s2)C(c2cccs2)C1C(=O)c1cc2ccccc2o1 (centres undefined)	ROC1-CUL1 inh 45
Nc1nc2cc(N)c(N)cc2s1	ROC1-CUL1 inh 93
COc1ccccc1N1C(=O)c2cccc3c(Nc4cccc(Cl)c4)c([N+](=O)[O-])cc(c23)C1=O	none
N#Cc1ccc(-c2cccnc2)nc1SCc1ccccc1Cl	none
CCN=C1CC=C(Br)C=C(C(=O)/C=C/c2ccc(C(F)(F)F)cc2)C1=O	none
CCOc1ccc(N=C2S/C(=C\c3ccc(OCC)cc3OCC)C(=O)N2CC)cc1	none
O=C(NCCC1=CCCCC1)c1ccco1	none
Cc1ccc2nc(/C(C#N)=C/c3ccccc3Cl)[nH]c2c1	none
Clc1ccc(-c2ccncn2)cc1Cl	none
Cc1ccc(S(=O)(=O)Nc2ccccc2-c2ccccc2NS(=O)(=O)c2ccc(C)cc2)cc1	none
CC1=C(C#N)C(=O)N(CC(C)O)C(=O)/C1=C/c1ccc(-c2ccc(Br)cc2)o1 (centres undefined)	ROC1-CUL1 inh 47.0
CC(C)Oc1c(-c2ccccc2)c(=O)c1=O	none
NC(=O)CC(C(=O)O)N1C(=O)/C(=C/c2cccc(Br)c2)SC1=S (centres undefined)	ROC1-CUL1 inh 32.8
Cc1c(C)n2c3c(=O)n(C)c(=O)n(C)c3nc2n1-c1cccc(O)c1	none
COc1cccc(NC(=O)CSCC2=Nc3c(ccc(C)c3C)C(=O)C2)c1	none
CCN(CC)c1ccc(/C=C2\C(=O)NC(=O)N(c3ccc(Br)c(C)c3)C2=O)cc1	none
COCCC(=O)NC1CC(=O)N(Cc2ccccc2C(F)(F)F)C1 (centres undefined)	none
COc1ccccc1/C=C/C(=O)c1ccccc1	none
Cc1ccc(Sc2cc(NS(=O)(=O)c3ccccc3)c3ccccc3c2O)cc1	ROC1-CUL1 inh 70
Cc1ccc(NS(=O)(=O)c2ccc3c(c2)[C@H]2C=CC[C@H]2[C@@H](c2ccccc2F)N3)c(C)c1	none
COc1cc(C=C2C(=O)NC(=O)NC2=O)cc(I)c1OC	none
COc1cccc(C(=O)N=C2Cc3cc(OC)ccc3OC2=O)c1	none
Cc1c(CC(=O)NCc2ccon2)c2c(n1CCc1ccccc1)CCCC2=O	ROC1-CUL1 inh 29
CCOC(=O)NC1(C(Cl)(Cl)Cl)Oc2ccc(Cl)cc2O1 (centres undefined)	none
CCOC(=O)C1=NON(c2ccccc2)C1O (centres undefined)	none
O=C(O)C1=C2CCCCCN2C(=O)CC1=O	none
COc1ccc(Cl)cc1NC(=O)c1c(NCc2ccc(C)o2)sc2c1CCC(C)C2 (centres undefined)	none
